Inconclusive results are not listed. Where a call stands in place of a potency, no number is given. The source made the active and inactive calls. The call rests on the fitted dose curve; in most records, active means well fitted inhibition curve with a large enough effect; inconclusive means small, poorly fitted or top-dose-only effect; inactive means flat fitted curve, though single readings scatter. Peptide text beside a SMILES is read from it.
The compounds below were run on W2 (assay: qHTS profiling for inhibitors of Plasmodium falciparum proliferation (AID 504749; further: nearly all actives have a fitted effect of over 60% in size)). Details: P. falciparum in erythrocytes, SYBR Green DNA, 72 h; series mostly up to 12.8 µM.
Method in brief: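 Parasite proliferation within erythrocytes, 72 h exposure. Endpoint: SYBR Green I fluorescence after overnight lysis at room temperature. Controls: 0.29 uM artemisinin, DMSO.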
Potency means the concentration at half of the fitted maximal effect.

Row | SMILES | Potency
1 | CN(C)CCCOC1C(C(O)CO)OC2OC(C)(C)O[C@@H]21 (some centres not stated) | inactive
2 | CCC(C)C(=O)OC1CCC=C2C=CC(C)C(CCC3CC(O)CC(=O)O3)[C@@H]21 (some centres not stated) | inactive
3 | NC(C(=O)O)[C@@H]1CC(Cl)=NO1 (some centres not stated) | 849 nM (active)
4 | CN1CC(=O)N=C1N | inactive
5 | CC(C)C1CCC(C(=O)NC(Cc2ccccc2)C(=O)O)CC1 (configuration not stated) | inactive
6 | CCC(CCC(C)C1CCC2C3CC=C4CC(O)CC[C@@]4(C)C3CC[C@@]12C)C(C)C (some centres not stated) | inactive
7 | C[C@]12CCC(=O)C=C1CCC1C2C(=O)C[C@]2(C)C1CC[C@]2(O)C(=O)CO (some centres not stated) | inactive
8 | OCC1O[C@H](OC2C(CO)O[C@@](O)(CO)C2O)C(O)C(O)C1O (some centres not stated) | inactive
9 | CC1(C)OC2CO[C@]3(COS(N)(=O)=O)OC(C)(C)OC3C2O1 (some centres not stated) | inactive
10 | CCOC(=O)C1=CC(OC(CC)CC)C(NC(C)=O)C(N)C1 (configuration not stated) | 6750 nM (active)
11 | COC1C=CO[C@@]2(C)Oc3c(C)c(O)c4c(O)c(c5c(nc6cc(C)ccn65)c4c3C2=O)NC(=O)/C(C)=C\C=CC(C)C(O)[C@@H](C)C(O)C(C)[C@@H](OC(C)=O)C1C (some centres not stated) | 1900 nM (active)
12 | COC(=O)C(Cc1ccccc1)NC(=O)C(N)CC(=O)O (stereo not drawn) (H-Asp-Phe-OMe; configuration not given here) | inactive
13 | C[C@]12C=CC(=O)C=C1CCC1C2C(O)C[C@]2(C)C1CC[C@]2(O)C(=O)CO (some centres not stated) | inactive
14 | CC1(C)S[C@H]2C(NC(=O)[C@@H](N)c3ccc(O)cc3)C(=O)N2[C@@H]1C(=O)O (some centres not stated) | inactive
15 | CC(C)=CCC[C@](C)(O)C1CC=C(C)CC1 (some centres not stated) | inactive
16 | C[C@]1(c2ccccc2)OC(C(=O)O)=CC1=O | inactive
17 | CC(=O)N[C@H](CC(C)C)C(=O)O | inactive
18 | COc1ccc2cc(C(C)CO)ccc2c1 (configuration not stated) | inactive
19 | COC1C=CO[C@@]2(C)Oc3c(C)c(O)c4c(O)c(c(C=NN5CCN(C)CC5)c(O)c4c3C2=O)NC(=O)/C(C)=C\C=CC(C)C(O)[C@@H](C)C(O)C(C)[C@H](OC(C)=O)C1C (some centres not stated) | 120 nM (active)
20 | CC1CCC(C(C)C)C(=O)C1 (configuration not stated) | inactive
21 | CCCC(=O)O[C@]1(C(=O)CO)CCC2[C@@H]3CCC4=CC(=O)CC[C@]4(C)C3C(O)C[C@]21C (some centres not stated) | inactive
22 | CC(=O)[C@]1(O)CCC2C3C=C(Cl)C4=CC(=O)C5CC5[C@@]4(C)C3CC[C@]21C (some centres not stated) | inactive
23 | CC(=O)N[C@@H]1C(O)OC(CO)C(O)C1O (some centres not stated) | inactive
24 | O=C1OC(CO)C(O)C(O)C1O (configuration not stated) | inactive
25 | CNC1C(OC2C(O[C@@H]3C(O)C(O)[C@@H](N=C(N)N)C(O)C3N=C(N)N)OC(C)[C@@]2(O)CO)OC(CO)C(O)C1O (some centres not stated) | inactive
26 | COc1cc(C2c3cc4c(cc3C(O[C@@H]3OC5COC(c6cccs6)OC5C(O)C3O)C3COC(=O)C23)OCO4)cc(OC)c1O (some centres not stated) | 1200 nM (active)
27 | Nc1nc2ncc(CNc3ccc(C(=O)NC(CCC(=O)O)C(=O)O)cc3)nc2c(=O)[nH]1 (configuration not stated) | inactive
